PubChem BioAssay (EPA / NIEHS)
Values joined by “and” are separate entries in the source; they are usually repeats but may differ in a detail not shown here. Equal entries are not always repeated. Records with an inconclusive call do not appear. A structure can be active in one record and inactive in another. Active and inactive are the calls of the source. Rule for the calls, unless noted: active = hit-call score of the fitted dose curve at least 0.9, where 1 is the maximum; inconclusive = response in the unintended direction; inactive = score below 0.9.

Legend:
[1] = tested on: Thyroperoxidase (TPO), gene 54314; assay: CCTE_Simmons_AUR_rTPO: CCTE's Amplex UltraRed Assay for Thyroperoxidase (TPO) Inhibition, Simmons Lab (AID 2283662);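 for AC50: potency for loss of signal meaning inhibition of peroxidase activity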
Method in brief: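 Rat thyroid microsomes (5 ug protein) were incubated with test compound (8 concentrations, 5 nM–87.5 uM final, 0.5% DMSO), 25 uM Amplex UltraRed and 300 uM H2O2 in 200 mM phosphate buffer for 30 min at 37C in the dark; fluorescence read at 544/590 nm.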

[2] = CCTE_Simmons_CellTiterGLO_HEK293T: Viability Assessment in CCTE's Assays for Thyroperoxidase (TPO) Inhibition, Simmons Lab (AID 2283665);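 for AC50: cells exposed to compound for 24 h before readout; actives reduce ATP signal below DMSO vehicle meaning cytotoxicity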
Method in brief: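 HEK293T cells in DMEM with 1% FBS were dosed with 8 concentrations (5 nM–87.5 uM final, 0.5% DMSO) for 24 hr at 37C; ATP content was read by CellTiter-Glo luminescence, loss-of-signal versus DMSO, three biological replicates.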

[3] = target: Luciferin 4-monooxygenase (Photinus pyralis) (UniProt P08659); assay: CCTE_Simmons_QuantiLum_inhib_2: CCTE's Firefly Luciferase Inhibition Assay, Simmons Lab (AID 2283767);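 for AC50: potency for inhibitors that lower luciferase luminescence relative to DMSO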
Method in brief: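 Recombinant firefly luciferase (5 ng/well, 200 mM potassium phosphate with 1 mg/ml BSA) was exposed to 8 concentrations from 5 nM to 87.5 uM (final, 0.5% DMSO) for 30 min at 37C in the dark. Loss of luminescence versus DMSO was read after injecting D-luciferin/ATP-analogue reagent.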

[4] = ACEA_AR_agonist_AUC_viability: ACEA Biosciences xCELLigence Real-Time Cell Analysis on Androgen Receptor Agonism for Viability (AID 2283775);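 for AC50: viability read 80 hours after compound addition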
Method in brief: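 Read-out is area under the impedance curve at 80 h post-dose in 22Rv1 cells, with DMSO as baseline and signal loss taken as reduced viability. Compounds ran in duplicate from 100 uM final.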

[5] = ACEA_AR_antagonist_AUC_viability: ACEA Biosciences xCELLigence Real-Time Cell Analysis on Androgen Receptor Antagonism for Viability (AID 2283776);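 note: 22Rv1 human prostate cancer cells growing on impedance electrode plates; area under impedance growth curve at 80 h after dosing as viability; hits lower the growth signal relative to DMSO meaning cytotoxicity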
Method in brief: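 Impedance read-out (RT-CES): area under growth curve at 80 h post-dose, loss of signal scored vs DMSO baseline. 22Rv1 cells; 8-pt 1:4 series, top 100 uM final, ≤0.5% DMSO; biological duplicate.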

[6] = ACEA_ER_AUC_viability: ACEA Biosciences xCELLigence Real-Time Cell Analysis on Estrogen Receptor Agonism for Viability (AID 2283782);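 note: continuous compound exposure with impedance area under curve over 80 h; hit means loss of impedance signal meaning reduced cell growth or viability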
Method in brief: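 T-47D; phenol red-free RPMI1640 + 10% CS-FBS; 8 conc., 1:4 serial, max 100 uM final, ≤0.5% DMSO; n = 2; continuous exposure; impedance monitored to 80 h post-dose; AUC vs DMSO.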

[7] = CCTE_Padilla_ZF_144hpf_TERATOSCORE: (Legacy) CCTE's 144 Hour Post-fertilization zebrafish Assay Teratoscore, Padilla Lab (AID 2283679; active = hit-call score of the fitted dose curve at least 0.9, where 1 is the maximum; inactive = score below 0.9;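 note: zebrafish embryos with chorions exposed by immersion from 6-8 hpf to 5 dpf with daily renewal; teratogenicity score from eye scoring of death hatching and malformations at 144 hpf; higher score means more developmental defects relative to DMSO baseline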)
Method in brief: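 Larvae scored by eye at 144 hpf for death, hatching and malformations after a day in clean Hanks'. Before that, daily-renewed exposure at 80 uM (0.4% DMSO, 26C) from roughly 6-8 hpf through 5 dpf, 4 embryos per chemical.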

[8] = CEETOX_H295R_MTT_cell_viability: Viability Assessment in the CeeTox HT-H295R MTT Assay (AID 2283718; active = hit-call score of the fitted dose curve at least 0.9, where 1 is the maximum; inactive = score below 0.9;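 for AC50: curve fitted both ways so AC50 may mark viability loss or gain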)
Method in brief: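 MTT reduction (0.5 mg/ml, 4 h at 37 C; absorbance at 570 and 650 nm) gave viability as background-corrected percent change versus controls. H295R cells had 48 h forskolin (10 uM) prestimulation, then 48 h chemical exposure at 0.1% DMSO.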

[9] = Tanguay_ZF_120hpf_ActivityScore_legacy: (Legacy) Oregon State University Tanguay Lab 120 Hour Post-fertilization zebrafish Assay Score for Activity (AID 2283742);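 for AC50: dechorionated Tropical 5D wild-type zebrafish embryos held singly per well; static exposure from 6 hpf until 120 hpf at 28 °C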
Method in brief: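 Embryos are staged, enzymatically dechorionated at 4 hpf, placed individually at 6 hpf, then held in test chemical (0.64% DMSO) at 28C until 120 hpf. Mortality and malformations are scored by brightfield, with non-mortality endpoints skipped for dead embryos.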

[10] = STM_H9_OrnCyssISnorm_ratio: Stemina devTOX quickPredict H9 human embryonic stem cell (hESC)-based Assay for Ornithine (ORN):Cystine (CYSS) Ratio (AID 2283714)
Method in brief: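 Steps: H9 hESCs in pluripotent state dosed 72h, medium plus compound renewed every 24h; conditioned medium from the final 24h deproteinized in 40% acetonitrile; ORN and CYSS quantified by UPLC-HRMS with C13 spike-ins; ratio relative to vehicle.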

[11] = STM_H9_OrnithineISnorm_perc: Stemina devTOX quickPredict H9 human embryonic stem cell (hESC)-based Assay for Ornithine (ORN) Metabolite Biomarker, Normalized (AID 2283712; active = hit-call score of the fitted dose curve at least 0.9, where 1 is the maximum; inactive = score below 0.9;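 note: ornithine released into spent medium during last day measured by mass spectrometry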)
Method in brief: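 Undifferentiated pluripotent H9 hESCs were exposed to compound for 72h, with media and compound replaced every 24h. Ornithine in final 24-h conditioned media was measured by UPLC-HRMS, normalized to 13C-labeled spike-in standard and to median 0.1% DMSO control.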

[12] = STM_H9_CystineISnorm_perc: Stemina devTOX quickPredict H9 human embryonic stem cell (hESC)-based Assay for Cystine (CYSS) Metabolite Biomarker, Normalized (AID 2283713; active = hit-call score of the fitted dose curve at least 0.9, where 1 is the maximum; inactive = score below 0.9)
Method in brief: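 Undifferentiated H9 hESCs were exposed to compound for 72h, with medium and compound replaced every 24h. Final-24h conditioned medium was deproteinized and analyzed by UPLC-HRMS. Cystine EIC area was normalized to spiked C13 standard and 0.1% DMSO median.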

[13] = Tanguay_ZF_120hpf_TR_legacy: (Legacy) Oregon State University Tanguay Lab 120 Hour Post-fertilization zebrafish Assay for Touch Response (AID 2283667)
Method in brief: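 5D WT embryos; static exposure to 120 hpf, 28C, sealed/dark; DMSO 0.64% v/v final. TR scored present/absent; dead embryos excluded. Pos ctrl 5uM trimethyltin chloride.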

Measured: AC50

Sequence of Luciferin 4-monooxygenase (Photinus pyralis) (P08659 whole entry, looked up): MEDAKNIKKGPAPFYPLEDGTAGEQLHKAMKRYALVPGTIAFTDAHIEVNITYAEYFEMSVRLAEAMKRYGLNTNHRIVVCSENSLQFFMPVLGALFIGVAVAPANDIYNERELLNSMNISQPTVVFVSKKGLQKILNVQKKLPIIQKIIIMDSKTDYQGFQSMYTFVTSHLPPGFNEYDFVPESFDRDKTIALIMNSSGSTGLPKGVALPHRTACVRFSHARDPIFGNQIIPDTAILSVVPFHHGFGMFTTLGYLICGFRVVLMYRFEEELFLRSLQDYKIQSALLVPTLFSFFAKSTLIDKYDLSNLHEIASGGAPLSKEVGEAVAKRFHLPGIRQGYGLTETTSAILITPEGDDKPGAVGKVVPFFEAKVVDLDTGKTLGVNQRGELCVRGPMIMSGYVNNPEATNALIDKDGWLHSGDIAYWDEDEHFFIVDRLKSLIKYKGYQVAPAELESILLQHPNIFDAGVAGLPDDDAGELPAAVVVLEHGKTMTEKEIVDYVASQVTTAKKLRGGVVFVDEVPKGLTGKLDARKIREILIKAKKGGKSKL

CCCc1ccc(N)cc1
active: [1] 0.0301 µM
inactive: [2] | [3] | [4] | [5] | [6]

O=C(c1ccc(OCCN2CCCCC2)cc1)c1c(-c2ccc(O)cc2)sc2cc(O)ccc12
inactive: [1] | [8] | [9] | [3]
active: [2] 20 µM | [7] 86.8 µM | [4] 50 µM | [5] 21.7 µM | [6] 11.1 µM and 17.8 µM and 18 µM

O=Cc1ccccc1O
inactive: [1] | [3] | [4] | [5]

CC(=O)OC/C=C(C)/C=C/C=C(C)/C=C/C1=C(C)CCCC1(C)C
active: [1] 50.9 µM | [10] 78.1 µM | [8] 73.7 µM | [6] 68.5 µM
inactive: [2] | [3]

CCCCCCCCCCCCOCCOS(=O)(=O)O
inactive: [3] | [5]
active: [1] 50.8 µM | [2] 78.3 µM | [6] 84.1 µM

CCCCCCOc1ccc(O)cc1
active: [1] 8.69 µM | [2] 66.1 µM | [3] 53.8 µM | [4] 10.9 µM | [5] 10.4 µM | [6] 67.3 µM

NC(N)=S
inactive: [2] | [3] | [4] | [5]
active: [1] 19.1 µM and 12.3 µM | [3] 10.4 µM

COC(=O)c1ccc(C(=O)OC)cc1
active: [7] 4.57 µM | [9] 77.4 µM
inactive: [11] | [12] | [10] | [8] | [4] | [5] | [6]

CCCCCCCCOC(=O)c1ccc(O)cc1
active: [1] 52.8 µM | [2] 24.4 µM | [6] 24.7 µM
inactive: [3] | [4]

CCCCCCCCCCCCS
active: [1] 7.49 µM | [2] 83.5 µM
inactive: [3]

CC(=O)Nc1cc(S(=O)(=O)O)cc2cc(S(=O)(=O)O)c(N=Nc3ccccc3)c(O)c12
active: [1] 40.8 µM | [2] 17.3 µM | [3] 21.2 µM
inactive: [5]

CCCCC/C=C\C=C\C(=O)OCC
active: [1] 38.6 µM | [2] 88.6 µM | [6] 80.8 µM
inactive: [3]

C=C(C)C(N)=O
inactive: [13] | [9] | [4] | [5]

O=C1OC2(c3ccc(O)cc3Oc3cc(O)ccc32)c2ccccc21
active: [1] 10.2 µM
inactive: [2] | [3] | [4] | [5]
